# In all, about 23,000 compounds went through this assay and about 30 (0.1%) showed an effect of 50% or more. The sample holds strong results, similar compounds and a random draw of the others, so the mix is not that of the screen. Results with a measured potency or affinity are listed apart.
# System: Pseudomonas aeruginosa
# Conditions: Concentration 32 ug.mL-1; ASSAY_TEST Inhibition of Bacterial Growth; detection method Absorption (OD600); MEDIA CAMHB; plate type 384well; NBS; CORNING #3640; time 18 hr
row,SMILES,Inhibition [%]
1,CNC(=O)NC1(C(=O)O)CC1c1ccccc1 (configuration not stated),50.33
2,CCOC(=O)/C(C#N)=C\c1ccc([N+](=O)[O-])cc1,5.37
3,COc1ccc(C=C2N=C(c3ccccc3)SC2=O)cc1,50.12
4,O=C(Cc1c[nH]c2ccccc12)NNCc1ccccc1,23.11
5,Nc1c2c(nc3c1c1ccccc1n3Cc1ccccc1)CCCC2,35.2
6,CN(N=O)C(=O)NC1(C(=O)O)CC1c1ccccc1 (configuration not stated),47.22
7,C#CCN(C)Cc1cc2cc(OCCCCC3CCN(Cc4ccccc4)CC3)ccc2n1C.Cl,51.07
8,COc1ccc2cc(C3C(C(C)=O)=C(C)Oc4nc5c(c(N)c43)CCC5)c(Cl)nc2c1 (configuration not stated),8.84
9,COc1ccc(C2c3c(nc4c(c3N)CCCC4)Oc3ccc4ccccc4c32)cc1 (configuration not stated),16.04
10,COC(=O)C1(NC(=O)c2ccccc2)CC1c1ccccc1 (configuration not stated),23.63
11,N#Cc1cc(C#N)c(N2CCCC2)nc1N1CCCC1,50.45
12,COc1cccc(C2c3c(nc4c(c3N)CCCC4)Oc3ccc4ccccc4c32)c1 (configuration not stated),38.82
13,COc1ccc(C=C2N=C(c3ccccc3)OC2=O)cc1,9.34
14,C#CCN(C)Cc1cc2cc(OCCCCC3CCN(Cc4ccccc4)CC3)ccc2n1C,12.81
15,CC(C)NNC(=O)Cc1c[nH]c2ccccc12,53.17
16,Cl.N#Cc1cc(C#N)c(N2CCCC2)nc1Cl,9.12
17,CC1=NC(=Cc2ccccc2)C(=O)S1,24.56
18,CCCC(C)NNC(=O)Cc1c[nH]c2ccccc12 (configuration not stated),22.46
19,C#CCN(C)Cc1cc2cc(OCCC3CCN(Cc4ccccc4)CC3)ccc2n1C.Cl,5.95
20,N#Cc1cc(C#N)c(N2CCCC2)nc1N,9.99
21,N#CC1=C(N)Oc2c(ccc3ccccc23)C1c1ccc(O)cc1 (configuration not stated),17.58
22,CNC(=O)c1c(Cl)c2cc(OCc3ccccc3)ccc2n1C,34.06
